Values joined by “and” are separate entries in the source; they are usually repeats but may differ in a detail not shown here. Equal entries are not always repeated. Inconclusive results are not listed. Active and inactive are the calls of the source. Unless noted, the call rests on the fitted dose curve; in most records, active means well fitted curve in the direction sought with a large enough effect; inconclusive means small, poorly fitted or top-dose-only effect, or another doubt; inactive means no such curve, though single readings can be large; an effect the other way counts as inactive or inconclusive.
Columns and labels:
[1] = target: Glutaminase kidney isoform, mitochondrial (Homo sapiens) (UniProt O94925); experiment: qHTS for Inhibitors of Glutaminase (GLS): LOPAC Validation (AID 624146); further: nearly all actives have a fitted effect of over 60% in size; further: potency means the concentration at half of the fitted maximal effect
Chain of Glutaminase kidney isoform, mitochondrial (Homo sapiens) (O94925 whole entry, looked up, canonical isoform): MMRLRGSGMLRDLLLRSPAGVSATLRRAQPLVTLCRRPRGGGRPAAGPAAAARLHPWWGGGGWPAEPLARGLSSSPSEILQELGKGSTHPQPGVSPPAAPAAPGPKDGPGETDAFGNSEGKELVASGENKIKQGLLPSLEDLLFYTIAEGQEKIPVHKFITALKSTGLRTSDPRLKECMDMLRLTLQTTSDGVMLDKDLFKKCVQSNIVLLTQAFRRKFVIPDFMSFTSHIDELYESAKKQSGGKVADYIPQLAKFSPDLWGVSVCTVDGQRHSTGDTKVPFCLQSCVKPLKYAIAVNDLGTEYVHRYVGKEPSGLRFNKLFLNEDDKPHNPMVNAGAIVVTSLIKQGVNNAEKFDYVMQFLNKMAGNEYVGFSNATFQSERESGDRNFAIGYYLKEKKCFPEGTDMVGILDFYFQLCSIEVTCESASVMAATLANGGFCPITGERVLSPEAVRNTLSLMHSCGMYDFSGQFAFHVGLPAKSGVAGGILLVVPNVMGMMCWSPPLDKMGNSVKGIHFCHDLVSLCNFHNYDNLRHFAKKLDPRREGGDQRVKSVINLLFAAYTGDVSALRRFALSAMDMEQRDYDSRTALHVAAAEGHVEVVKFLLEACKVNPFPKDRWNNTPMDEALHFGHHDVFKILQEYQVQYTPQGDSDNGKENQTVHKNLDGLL
Summary of the method: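 Two-point fluorescence kinetic (t0, 30 min RT) for hKGA; glutamate detected via glutamate oxidase–HRP–Amplex Red. Substrate: 1 mM L-glutamine solution; buffer 45 mM KH2PO4, pH 8.2.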

[2] = qHTS of Trypanosoma Brucei Inhibitors: LOPAC Validation (AID 624147); further: 0% is about no effect
Summary of the method: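 TbPYK + substrate in 50 mM TEA pH 7.2, 100 mM KCl, 10 mM MgCl2, 0.05% BSA, 0.01% Tween-20; cpd pinned; ADP 130 uM final; 45 min RT; Kinase-Glo Plus 10 min; luminescence endpoint.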

[3] = target: Glucagon-like peptide 1 receptor (Homo sapiens) (UniProt P43220); experiment: qHTS of GLP-1 Receptor Agonists: LOPAC Validation (AID 624148);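 further: 0% is about no effect; higher luminescence signal means agonism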
Chain of Glucagon-like peptide 1 receptor (Homo sapiens) (P43220 whole entry, looked up): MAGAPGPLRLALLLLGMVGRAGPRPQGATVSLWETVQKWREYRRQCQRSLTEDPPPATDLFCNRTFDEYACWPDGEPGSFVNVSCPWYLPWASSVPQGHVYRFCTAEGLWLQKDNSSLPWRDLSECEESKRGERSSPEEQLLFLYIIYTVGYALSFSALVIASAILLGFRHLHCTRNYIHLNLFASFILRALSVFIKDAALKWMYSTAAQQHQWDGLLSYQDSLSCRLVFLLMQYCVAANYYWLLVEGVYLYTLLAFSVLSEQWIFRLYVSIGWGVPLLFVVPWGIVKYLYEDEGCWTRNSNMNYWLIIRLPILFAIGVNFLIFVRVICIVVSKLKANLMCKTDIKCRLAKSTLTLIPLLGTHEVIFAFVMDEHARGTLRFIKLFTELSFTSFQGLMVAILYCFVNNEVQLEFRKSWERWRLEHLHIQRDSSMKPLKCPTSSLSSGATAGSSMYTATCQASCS
Summary of the method: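 HEK293 cells stably co-expressing GLP-1R and a cAMP-responsive luciferase reporter, plated 12 hours before compound, then incubated 4-6 hr at 37 deg C. Luminescence read 12 min after detection reagent.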

[4] = qHTS of Nrf2 Activators: LOPAC Validation (AID 624149); further: 0% is about no effect
Summary of the method: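 AREc32_Fluc cells, 1000/well, OPTI-MEM + 5% FBS, o/n 37 deg C 5% CO2; compound pin-transfer, 24 hr 37 deg C; Steady-Glo 30 min RT, luminescence read.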

[5] = HTS Assay for Allosteric Antagonists of the Human D2 Dopamine Receptor: Hit Validation in HTRF (AID 624455); further: on the % scale 0 is the no-effect control and ±100 the full control effect
Summary of the method: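 HTRF read-out; cells stably expressing D1 receptor; hits scored for inhibition of D1-mediated response. Primary screen: calcium flux, force-coupled inducible Hek293 Trex D2 line, antagonism vs EC80 dopamine.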

[6] = qHTS assay for small molecule agonists of the antioxidant response element (ARE) signaling pathway (AID 651741; active means well fitted activation curve with a large enough effect in the signal ratio; the % refers to the signal ratio; further: potency means the concentration at half of the fitted maximal effect; on activation: % of control where 0% means no effect)
Summary of the method: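 HepG2 ARE-bla reporter cells, 2,000/well; 5 h settle at 37 C/5% CO2; compound pin transfer (23 nL, DMSO); 16 h at 37 C; LiveBLAzer B/G FRET substrate, 2 h RT; fluorescence intensity read.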

[7] = qHTS assay for small molecule activators of the p53 signaling pathway (AID 651743; active means well fitted activation curve with a large enough effect in the signal ratio, not every such curve was filed as active; the % refers to the signal ratio; further: potency means the concentration at half of the fitted maximal effect; on activation: % of control where 0% means no effect); conditions: HCT-116 p53RE-bla, beta-lactamase FRET ratio, 16 h; activation: stronger effect = higher value
Summary of the method: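 Reporter: beta-lactamase driven by p53 response elements, stably integrated in HCT-116 cells. Cells seeded at 4,000/well, 5 h preincubation, compound (DMSO) 16 h at 37 C; B/G FRET substrate 2 h RT; fluorescence intensity read.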

[8] = qHTS assay for environmental chemicals that activate the Aryl hydrocarbon Receptor (AhR) signaling pathway (AID 651777); conditions: 1A2-DRE human hepatoma cells, luciferase, 24 h; activation: stronger effect = higher value; further: % of control where 0% means no effect; nearly all actives have a fitted effect of over 15% in size
Summary of the method: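 Human hepatoma 1A2-DRE cells, stably carrying a dioxin response element and CYP1A2 promoter driving luciferase, were exposed to compounds for 24 hr at 37 C and 5% CO2. Luciferase signal was then read after 30 min One-Glo at room temperature.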

[9] = target: Peroxisome proliferator-activated receptor alpha (Homo sapiens) (UniProt Q07869); experiment: qHTS assay for small molecule agonists of the peroxisome proliferator-activated receptor alpha (PPARalpha) signaling pathway (AID 651778); conditions: PathHunter PPARalpha complementation, chemiluminescence, 6 h; stronger effect = higher value; further: % of control where 0% means no effect
Chain of Peroxisome proliferator-activated receptor alpha (Homo sapiens) (Q07869 whole entry, looked up, the tested form may be a part): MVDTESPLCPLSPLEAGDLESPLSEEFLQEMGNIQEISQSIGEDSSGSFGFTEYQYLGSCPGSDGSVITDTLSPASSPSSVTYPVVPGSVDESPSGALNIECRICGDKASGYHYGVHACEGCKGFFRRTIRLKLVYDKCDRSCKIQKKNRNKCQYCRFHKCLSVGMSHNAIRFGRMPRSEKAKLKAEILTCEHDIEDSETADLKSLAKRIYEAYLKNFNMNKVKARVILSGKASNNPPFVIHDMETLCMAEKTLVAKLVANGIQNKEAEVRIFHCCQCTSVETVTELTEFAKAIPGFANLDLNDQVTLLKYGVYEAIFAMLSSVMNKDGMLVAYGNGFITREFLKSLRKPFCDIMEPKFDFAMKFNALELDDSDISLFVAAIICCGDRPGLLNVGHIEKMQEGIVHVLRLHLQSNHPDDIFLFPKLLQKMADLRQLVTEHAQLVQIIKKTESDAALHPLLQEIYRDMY
Summary of the method: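 Enzyme-fragment complementation assay in which ligand-bound PPARalpha translocates and forms an active enzyme that generates chemiluminescence. Cells were plated overnight, exposed to compound for 6 hr at 37 C, and then given detection reagent for 60 min at room temperature.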

[10] = target: Nuclear receptor ROR-gamma (Homo sapiens) (UniProt P51449); experiment: qHTS assay for small molecule antagonists of the retinoid-related orphan receptor gamma (ROR-gamma) signaling pathway (AID 651802); further: nearly all actives have a fitted effect of over 60% in size; further: potency means the concentration at half of the fitted maximal effect
Chain of Nuclear receptor ROR-gamma (Homo sapiens) (P51449 whole entry, looked up): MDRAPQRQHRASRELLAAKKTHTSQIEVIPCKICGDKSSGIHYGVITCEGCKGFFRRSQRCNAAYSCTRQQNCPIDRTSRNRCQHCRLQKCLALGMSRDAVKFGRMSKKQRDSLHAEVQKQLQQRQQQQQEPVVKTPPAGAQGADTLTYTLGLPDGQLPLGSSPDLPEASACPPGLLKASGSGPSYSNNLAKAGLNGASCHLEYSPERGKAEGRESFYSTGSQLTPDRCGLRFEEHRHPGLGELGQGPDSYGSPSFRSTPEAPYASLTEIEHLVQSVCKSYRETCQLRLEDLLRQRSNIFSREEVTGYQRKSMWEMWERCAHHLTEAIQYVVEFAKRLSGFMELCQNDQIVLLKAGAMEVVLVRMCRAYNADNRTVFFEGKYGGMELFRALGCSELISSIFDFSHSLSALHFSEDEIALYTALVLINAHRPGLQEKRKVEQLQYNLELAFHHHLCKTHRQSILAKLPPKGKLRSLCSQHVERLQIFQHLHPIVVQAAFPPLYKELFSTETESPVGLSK
Summary of the method: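 Luciferase read-out: ONE-Glo luminescence after 30 min at room temperature, following 16hr doxycycline induction at 37C, 5% CO2 of CHO cells with TET-inducible ROR and RORE-LUC reporter; decreased luminescence = reduced reporter activity.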

[11] = qHTS Assay for Identification of Small Molecule Agonists for NFkB Signaling Pathway. (AID 624478);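 further: compounds tested together with TNF alpha at its EC50 of 10 pM; 0% is about no effect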
Summary of the method: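 Read-out: 460/530 nm emission at 405 nm excitation after 2 h LiveBLAzer loading; ME-180 NFkB-bla reporter cells exposed 5 h at 37 C to compounds with 10 pM TNF alpha final.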

[12] = qHTS Assay for Identification of Small Molecule Antagonists for NFkB Signaling Pathway. (AID 624479; calls by dose curve;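 further: pathway stimulated with TNF alpha; potency means the concentration at half of the fitted maximal effect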); conditions: NFkB pathway reporter cell assay, antagonist mode
[13] = Cell Proliferation Assay against the TMD8 Cell Line (AID 651645); conditions: TMD8 DLBCL cell line proliferation/viability; at 46.1 µM (top of the series);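 further: cells exposed to compound for 48 h before reading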
Summary of the method: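 Cell viability of the ABC DLBCL line TMD8 is measured by CellTiter-Glo luminescence following a 48-hour incubation with compound. Percent activity uses DMSO as 100% and 9.2 uM bortezomib (final) as 0%.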

[14] = Cell Proliferation Assay against the HBL1 Cell Line (AID 651646); conditions: HBL1 DLBCL cells; at 46.1 µM (top of the series);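 further: cells exposed to compound for 48 h before reading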
Summary of the method: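 HBL1, 500 cells/well, RPMI no phenol red + 5% FBS; cpd pinned, 48 h 37C/5% CO2; CellTiter-Glo, 15 min RT, luminescence. % activity: DMSO = 100%, bortezomib 9.2 uM final = 0%.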

[15] = Cell Proliferation Assay against the TMD8 Cell Line (Caspase readout at 16 hrs) (AID 651712); conditions: TMD8 lymphoma cells, caspase activation luminescence; further: potency means the concentration at half of the fitted maximal effect
Summary of the method: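 Caspase-Glo luminescence after 16 h compound exposure of TMD8 cells, 37 °C, 5% CO2. Medium: RPMI without phenol red, 5% FBS. Normalisation: DMSO = 0%, bortezomib 9.2 uM final = 100%.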

[16] = qHTS assay for small molecule disruptors of the mitochondrial membrane potential - 1 hr assay (AID 651754; calls by dose curve; further: on the % scale 0 is the no-effect control and ±100 the full control effect; nearly all actives have a fitted effect of over 35% in size)
Summary of the method: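 Read-out: dye fluorescence at 490 nm ex/535 nm em (monomers) and 540 nm ex/590 nm em (aggregates) in HepG2 cells. Compound exposure 1 hr at 37C, followed by 30 min dye loading.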

[17] = qHTS assay for small molecule disruptors of the mitochondrial membrane potential - 5 hr assay (AID 651755; calls by dose curve; further: on the % scale 0 is the no-effect control and ±100 the full control effect; nearly all actives have a fitted effect of over 40% in size)
Summary of the method: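 Read-out: ratiometric Mito-MPS fluorescence, green monomer (ex 490/em 535) vs red mitochondrial aggregate (ex 540/em 590). HepG2 cells treated 5 hr at 37C before 30 min dye loading.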

[18] = target: Tumor necrosis factor (Homo sapiens) (UniProt P01375); experiment: qHTS assay to identify small molecules that stimulate Tumor Necrosis Factor-alpha (TNF-alpha) secretion (AID 651757; active means well fitted curve in the direction sought with a large enough effect in the signal ratio; the % refers to the signal ratio; further: 0% is about no effect)
Chain of Tumor necrosis factor (Homo sapiens) (P01375 whole entry, looked up): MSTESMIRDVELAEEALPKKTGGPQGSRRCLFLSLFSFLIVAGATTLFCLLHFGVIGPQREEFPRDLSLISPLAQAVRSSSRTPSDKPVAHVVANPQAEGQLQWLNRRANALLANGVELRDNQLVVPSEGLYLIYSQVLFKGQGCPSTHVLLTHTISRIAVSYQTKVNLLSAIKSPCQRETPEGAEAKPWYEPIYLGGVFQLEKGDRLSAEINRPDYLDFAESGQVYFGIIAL
Summary of the method: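 THP-1 cells, 3000/well; compound 17 hrs, 37 C; add cryptate/XL665 anti-TNF-alpha antibody pair; 3 hr RT; TR-FRET (HTRF) read of secreted TNF-alpha. Quantitative HTS format.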

[19] = target: Tyrosine-protein kinase Yes (Homo sapiens) (UniProt P07947); experiment: qHTS for small molecule inhibitors of Yes1 kinase: Primary Screen (AID 686947); further: nearly all actives have a fitted effect of over 60% in size; further: potency means the concentration at half of the fitted maximal effect
Chain of Tyrosine-protein kinase Yes (Homo sapiens) (P07947 whole entry, looked up): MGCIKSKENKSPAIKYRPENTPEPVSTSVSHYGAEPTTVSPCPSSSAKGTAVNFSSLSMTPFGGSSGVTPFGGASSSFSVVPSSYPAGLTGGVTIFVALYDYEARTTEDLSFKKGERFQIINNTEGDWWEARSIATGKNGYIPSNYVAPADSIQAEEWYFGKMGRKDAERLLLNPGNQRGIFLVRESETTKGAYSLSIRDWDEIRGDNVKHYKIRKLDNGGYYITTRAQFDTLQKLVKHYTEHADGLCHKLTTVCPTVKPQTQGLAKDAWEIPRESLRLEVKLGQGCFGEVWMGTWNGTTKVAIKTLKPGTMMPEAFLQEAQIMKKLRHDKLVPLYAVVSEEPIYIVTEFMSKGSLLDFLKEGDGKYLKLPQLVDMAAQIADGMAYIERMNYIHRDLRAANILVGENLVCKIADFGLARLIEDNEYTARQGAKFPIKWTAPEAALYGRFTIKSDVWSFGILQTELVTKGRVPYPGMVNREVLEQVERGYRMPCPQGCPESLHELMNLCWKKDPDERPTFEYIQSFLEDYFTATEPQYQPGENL
Summary of the method: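 In this qHTS format, inhibition is expressed relative to DMSO controls with enzyme (maximum) and without enzyme (minimum). The 60 min room-temperature reaction uses 0.1 mM ATP, with ADP detected by luminescence.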

[20] = qHTS assay to identify small molecules that stimulate interleukin-8 (IL-8) secretion (AID 651758; active means well fitted activation curve with a large enough effect in the signal ratio; the % refers to the signal ratio; further: 0% is about no effect)
Summary of the method: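 Compounds are added to THP-1 cells (2000 per well) and left 16 hrs at 37 C. A labeled anti-IL-8 antibody pair is then added, and IL-8 secretion is measured by time-resolved FRET after 1-3 hrs at room temperature.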

Nc1nc(N)c2nc(-c3ccccc3)c(N)nc2n1
active: Potency [6] 54.5 µM and 33.5 µM | Potency [7] 20 µM
inactive: Potency [1] | outcome [2] | outcome [3] | outcome [4] | Potency [5] | activation [8] 13.5% and 13.2% | max response [9] -0.436% and -0.649% | Potency [10]

CCN(CC)CCNC(=O)c1cc(S(C)(=O)=O)ccc1OC
inactive: Potency [1] | outcome [2] | outcome [3] | outcome [4] | Potency [5]

OC(CCN1CCCCC1)(c1ccccc1)C1CCCCC1 (centres undefined)
inactive: Potency [1] | outcome [2] | outcome [3] | outcome [4] | Potency [5]

CCCCNc1ccc(C(=O)OCCN(C)C)cc1
inactive: Potency [1] | outcome [2] | outcome [3] | outcome [4] | Potency [5]

CC(=O)Nc1nnc(S(N)(=O)=O)s1
inactive: Potency [1] | outcome [2] | outcome [3] | outcome [4] | Potency [5] | Potency [6] | activation [7] -5.68% | activation [8] -1.84% | max response [9] -2.77%

CC(C(=O)O)c1ccc(CC2CCCC2=O)cc1 (centres undefined)
inactive: Potency [1] | outcome [2] | outcome [3] | outcome [4] | Potency [5]

COCCOC(=O)C1=C(C)NC(C)=C(C(=O)OC(C)C)C1c1cccc([N+](=O)[O-])c1 (centres undefined)
inactive: Potency [1] | outcome [2] | outcome [3] | outcome [4] | Potency [5]

CCCCNc1c(C(=O)OCC)c(C)nc2c1cnn2CC
inactive: Potency [1] | outcome [2] | outcome [3] | outcome [4] | Potency [5]

Nc1ncn([C@@H]2O[C@H](CO)[C@@H](O)[C@H]2O)c(=O)n1
22.1%: viability, percent of control [14]
active: Potency [12] 16.8 µM | Potency [15] 14.8 µM | Potency [6] 1.37 µM and 1.88 µM | Potency [7] 6.31 µM | Potency [10] 3.35 µM
inactive: Potency [1] | outcome [2] | outcome [3] | outcome [4] | Potency [5] | outcome [11] | Potency [16] | Potency [17] | outcome [18] | activation [8] 5.55% and 8.87% | max response [9] -2.48% and -2.55% | Potency [19]
6.56%: viability (% of control) [13]

Cc1ccc(=O)n(-c2ccccc2)c1
inactive: Potency [1] | outcome [2] | outcome [3] | outcome [4] | Potency [5]

O=C(CCCN1CCC(O)(c2cccc(C(F)(F)F)c2)CC1)c1ccc(F)cc1
inactive: Potency [1] | outcome [2] | outcome [3] | outcome [4] | Potency [5]

CC1=NS(=O)(=O)c2cc(Cl)ccc2N1
inactive: Potency [1] | outcome [2] | outcome [3] | outcome [4] | Potency [5]

COCCCC/C(=N\OCCN)c1ccc(C(F)(F)F)cc1
inactive: Potency [1] | outcome [2] | outcome [3] | outcome [4] | Potency [5]

CC1=C(C)C(=O)C(CCCCC#CCCCC#CCO)=C(C)C1=O
inactive: outcome [2] | outcome [3] | Potency [5]
active: Potency [1] 11.2 µM

C[C@]12CC[C@@H]3c4ccc(O)cc4C[C@@H](CCCCCCCCCS(=O)CCCC(F)(F)C(F)(F)F)[C@H]3[C@@H]1CC[C@@H]2O (some centres undefined)
inactive: outcome [2] | outcome [3] | outcome [4] | Potency [5]

c1cnc(N2CCN(Cc3ccc4c(c3)OCO4)CC2)nc1
inactive: outcome [2] | outcome [3] | outcome [4] | Potency [5]

CCOC(=O)c1cnc2c(cnn2CC)c1NN=C(C)C
inactive: outcome [2] | outcome [3] | outcome [4] | Potency [5]

Cc1cc(C)c(/C=C2\C(=O)Nc3ccccc32)[nH]1
inactive: Potency [1] | outcome [2] | outcome [4] | Potency [5]
active: Potency [19] 1.37 µM

CCC(=O)c1ccc2c(c1)N(CCCN(C)C)c1ccccc1S2
inactive: outcome [2] | outcome [3] | outcome [4] | Potency [5]

CC(C)(C)NCC(O)c1cc(O)cc(O)c1 (centres undefined)
inactive: outcome [2] | outcome [4] | Potency [5]

COc1cc(Cc2cnc(N)nc2N)cc(OC)c1OC
inactive: Potency [1] | outcome [2] | outcome [3] | Potency [5] | Potency [6] | activation [7] -2.04% | Potency [16] | Potency [17] | outcome [18] | activation [8] -1.14% | max response [9] -3.22%

COc1ccc(CN(CCN(C)C)c2ccccn2)cc1
inactive: Potency [1] | outcome [2] | outcome [3] | outcome [4] | Potency [5] | Potency [20] | activation [8] 3.63% | max response [9] -5.33% | Potency [10]

CCc1c(C)[nH]c2c1C(=O)C(CN1CCOCC1)CC2 (centres undefined)
inactive: outcome [2] | outcome [3] | outcome [4] | Potency [5]

Cc1ccc(S(=O)(=O)NC(=O)NN2CCCCCC2)cc1
active: Potency [1] 10 µM
inactive: outcome [2] | outcome [3] | outcome [4] | Potency [5] | Potency [6] | activation [8] 10.4% | max response [9] -0.39%

CO[C@@]1(NC(=O)CSCC#N)C(=O)N2C(C(=O)O)=C(CSc3nnnn3C)CS[C@@H]21
inactive: outcome [2] | outcome [3] | outcome [4] | Potency [5]

CC(C)(Oc1ccc(CCNC(=O)c2ccc(Cl)cc2)cc1)C(=O)O
inactive: Potency [1] | outcome [2] | outcome [3] | outcome [4] | Potency [5] | activation [8] -0.0115% | max response [9] 9.62%
